Measurements reported in PubChem BioAssay (NCATS).
Activity calls are given as the source filed them. Where a call stands in place of a potency, no number is given. The call rests on the fitted dose curve; in most records, active means well fitted inhibition curve with a large enough effect; inconclusive means small, poorly fitted or top-dose-only effect; inactive means flat fitted curve, though single readings scatter.

Molecular target: Luciferin 4-monooxygenase (Photinus pyralis) (UniProt P08659)
Assay: Primary firefly luciferase (FLuc) qHTS assay for identification of artifact compounds. (AID 1845220); further: nearly all actives have a fitted effect of over 60% in size
Details: purified firefly luciferase, luminescence, 5 min; series mostly up to 54.1 µM
Outline: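 FLuc 10 nM; luciferin 10 uM; ATP 10 uM; Tris-acetate pH 7.6, Mg-acetate 10 mM; 15 min RT preincubation; 5 min reaction; luminescence.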

Row | Structure (SMILES) | Potency | outcome
1 | CC1=CC(=O)CC(C)(C)C1CO[C@@H]1O[C@H](CO)[C@@H](O)[C@H](O)[C@H]1O (stereo partly drawn) | inactive | –
2 | COC(=O)C1C(c2ccc(O)cc2)C(C(=O)O)C1c1ccc(O)cc1 (stereo not drawn) | inactive | –
3 | C=C1CCC2[C@@](C)(C(=O)O)CCC[C@@]2(C)[C@@H]1CCc1ccoc1 (stereo partly drawn) | inactive | –
4 | O=C(O)c1ccncc1Nc1nn(CCN2CCC(F)(F)CC2)c2ccc(F)cc12 | inactive | –
5 | CC1CC2(O)OC(=O)C3=C2C(CCC3)[C@@]12C[C@@H](c1ccoc1)OC2=O (stereo partly drawn) | inactive | –
6 | CC1CCC2C(C)(C)C(O)C(O)CC2(C)C12Cc1c(O)cc(CO)c(C=O)c1O2 (stereo not drawn) | inactive | –
7 | C=C1CCC[C@]2(C)CC[C@@](O)(C(=C)C(=O)O)C[C@@H]12 | inactive | –
8 | N[C@@H](CCNCc1ccc(Cl)cc1)C(=O)N1CCCCC1 | inactive | –
9 | C=C1CCC2C(C)(C(=O)OC)CCCC2(C)C1CCC1=CCOC1=O (stereo not drawn) | inactive | –
10 | CC1(C)CC[C@]2(C(=O)O[C@@H]3O[C@H](CO[C@@H]4O[C@H](CO)[C@@H](O)[C@H](O)[C@H]4O)[C@@H](O)[C@H](O[C@@H]4O[C@H](CO)[C@@H](O)[C@H](O)[C@H]4O)[C@H]3O)CC[C@]3(C)C(=CCC4[C@@]5(C)CC[C@H](O[C@@H]6OC[C@@H](O)[C@H](O)[C@H]6O)[C@@](C)(C(=O)O)C5CC[C@]43C)[C@@H]2C1 (stereo partly drawn) | – | inactive [at 11.6 µM]
11 | COc1ccc(C(=O)CC(=O)O)c2c1C=CC(C)(C)O2 | inactive | –
12 | COC1OC(OC)C(O)(CCC2(C)C(C)CCC3(C)C2CC(O)C(O)C32CO2)C1O (stereo not drawn) | inactive | –
13 | O=C(O)[C@H]1Cc2ccccc2CN1 | – | inactive [at 6.45 µM]
